We go through one compound from ChEMBL document CHEMBL2218924, “A broad activity screen in support of a chemogenomic map for kinase signalling research and drug discovery” (Biochem J, 2013).

In assay [1] the target is Tyrosine-protein kinase SYK (Homo sapiens) (UniProt P43405). Particulars: at 10 µM.
Assay [2] addresses T1, Mitogen-activated protein kinase kinase kinase 7 (Homo sapiens) (UniProt O43318).
T1 sequence (whole entry): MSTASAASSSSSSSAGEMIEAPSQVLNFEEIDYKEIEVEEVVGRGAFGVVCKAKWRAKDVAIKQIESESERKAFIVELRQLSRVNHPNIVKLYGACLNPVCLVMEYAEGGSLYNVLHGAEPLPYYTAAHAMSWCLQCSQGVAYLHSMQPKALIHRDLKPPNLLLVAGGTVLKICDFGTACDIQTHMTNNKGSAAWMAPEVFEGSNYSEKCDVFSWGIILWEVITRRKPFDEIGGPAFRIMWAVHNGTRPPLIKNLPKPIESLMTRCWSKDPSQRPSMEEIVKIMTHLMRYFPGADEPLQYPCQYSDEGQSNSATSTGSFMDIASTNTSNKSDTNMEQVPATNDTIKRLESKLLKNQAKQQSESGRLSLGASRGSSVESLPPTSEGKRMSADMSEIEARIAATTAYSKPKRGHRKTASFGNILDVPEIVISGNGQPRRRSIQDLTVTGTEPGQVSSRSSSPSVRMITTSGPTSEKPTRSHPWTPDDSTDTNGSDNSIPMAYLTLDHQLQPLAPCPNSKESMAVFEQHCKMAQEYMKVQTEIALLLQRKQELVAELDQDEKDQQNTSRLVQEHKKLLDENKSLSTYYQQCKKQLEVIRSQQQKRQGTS
The conditions noted are these: at 1 µM.

The target of assay [3] is T1, Mitogen-activated protein kinase kinase kinase 7 (Homo sapiens). Particulars: at 10 µM.
Assay [4] has as its target T2, Serine/threonine-protein kinase TAO1 (Homo sapiens) (UniProt Q7L7X3).
T2 sequence (whole entry): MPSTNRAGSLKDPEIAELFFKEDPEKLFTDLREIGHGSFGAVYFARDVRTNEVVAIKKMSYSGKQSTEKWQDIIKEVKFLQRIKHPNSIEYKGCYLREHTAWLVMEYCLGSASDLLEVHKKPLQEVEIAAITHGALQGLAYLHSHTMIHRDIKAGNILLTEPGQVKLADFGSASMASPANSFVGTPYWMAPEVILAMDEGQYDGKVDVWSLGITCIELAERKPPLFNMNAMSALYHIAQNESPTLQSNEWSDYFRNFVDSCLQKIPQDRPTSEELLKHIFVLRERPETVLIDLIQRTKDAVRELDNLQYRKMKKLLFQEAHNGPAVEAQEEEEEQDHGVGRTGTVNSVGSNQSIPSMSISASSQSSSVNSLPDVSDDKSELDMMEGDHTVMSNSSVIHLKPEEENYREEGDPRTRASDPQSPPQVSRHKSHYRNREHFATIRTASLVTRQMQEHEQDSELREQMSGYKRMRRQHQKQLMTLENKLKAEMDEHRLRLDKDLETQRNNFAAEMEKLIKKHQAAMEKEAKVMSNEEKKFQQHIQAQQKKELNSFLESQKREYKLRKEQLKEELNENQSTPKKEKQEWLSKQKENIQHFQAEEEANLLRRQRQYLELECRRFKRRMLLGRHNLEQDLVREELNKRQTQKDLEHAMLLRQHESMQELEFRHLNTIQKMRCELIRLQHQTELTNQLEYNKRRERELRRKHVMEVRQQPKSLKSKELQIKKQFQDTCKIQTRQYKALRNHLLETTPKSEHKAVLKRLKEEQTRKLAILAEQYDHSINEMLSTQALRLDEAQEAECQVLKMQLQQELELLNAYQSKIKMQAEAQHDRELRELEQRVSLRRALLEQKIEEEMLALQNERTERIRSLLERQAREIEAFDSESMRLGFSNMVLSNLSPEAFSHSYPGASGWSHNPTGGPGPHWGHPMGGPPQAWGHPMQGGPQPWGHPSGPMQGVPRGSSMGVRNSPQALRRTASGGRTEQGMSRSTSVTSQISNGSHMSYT
Particulars: at 1 µM.

Assay [5] concerns the target T2, Serine/threonine-protein kinase TAO1 (Homo sapiens). Particulars: at 10 µM.
The target in assay [6] is T3, Serine/threonine-protein kinase TAO2 (Homo sapiens) (UniProt Q9UL54).
T3 sequence (whole entry): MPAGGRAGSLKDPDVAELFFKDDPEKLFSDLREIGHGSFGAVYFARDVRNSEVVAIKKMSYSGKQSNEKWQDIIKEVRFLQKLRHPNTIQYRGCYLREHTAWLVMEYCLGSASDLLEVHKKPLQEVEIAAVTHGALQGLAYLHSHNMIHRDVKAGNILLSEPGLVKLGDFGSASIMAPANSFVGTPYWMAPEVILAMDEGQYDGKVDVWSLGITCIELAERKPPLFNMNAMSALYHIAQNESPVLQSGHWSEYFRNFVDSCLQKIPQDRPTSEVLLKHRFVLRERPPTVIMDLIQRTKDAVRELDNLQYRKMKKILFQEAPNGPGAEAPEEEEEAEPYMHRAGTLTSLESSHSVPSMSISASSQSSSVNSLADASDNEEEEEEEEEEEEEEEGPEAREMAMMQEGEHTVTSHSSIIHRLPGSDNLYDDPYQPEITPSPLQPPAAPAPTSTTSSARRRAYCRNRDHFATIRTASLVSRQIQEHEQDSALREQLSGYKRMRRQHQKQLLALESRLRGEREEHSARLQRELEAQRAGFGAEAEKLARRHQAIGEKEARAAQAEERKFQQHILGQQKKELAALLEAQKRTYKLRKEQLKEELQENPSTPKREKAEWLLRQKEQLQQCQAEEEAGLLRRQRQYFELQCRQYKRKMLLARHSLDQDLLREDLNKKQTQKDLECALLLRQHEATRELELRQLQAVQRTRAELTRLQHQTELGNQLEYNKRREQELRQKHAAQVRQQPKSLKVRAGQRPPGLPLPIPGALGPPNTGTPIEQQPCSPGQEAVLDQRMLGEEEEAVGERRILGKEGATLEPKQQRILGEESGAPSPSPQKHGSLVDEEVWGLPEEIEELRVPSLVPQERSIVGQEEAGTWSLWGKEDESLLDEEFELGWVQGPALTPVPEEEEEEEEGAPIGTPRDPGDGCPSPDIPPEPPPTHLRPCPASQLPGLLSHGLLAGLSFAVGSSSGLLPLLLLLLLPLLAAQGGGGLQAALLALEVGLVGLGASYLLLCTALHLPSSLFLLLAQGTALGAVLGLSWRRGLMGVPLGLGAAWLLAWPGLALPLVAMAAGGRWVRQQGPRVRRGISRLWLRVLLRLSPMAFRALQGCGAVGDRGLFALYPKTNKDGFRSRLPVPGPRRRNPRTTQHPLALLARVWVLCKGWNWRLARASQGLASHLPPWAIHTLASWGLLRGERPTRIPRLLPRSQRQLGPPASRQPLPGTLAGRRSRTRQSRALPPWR
The conditions noted are these: at 1 µM.

The target in assay [7] is T3, Serine/threonine-protein kinase TAO2 (Homo sapiens). The conditions noted are these: at 10 µM.
The target of assay [8] is T4, Serine/threonine-protein kinase TAO3 (Homo sapiens) (UniProt Q9H2K8).
T4 sequence (whole entry): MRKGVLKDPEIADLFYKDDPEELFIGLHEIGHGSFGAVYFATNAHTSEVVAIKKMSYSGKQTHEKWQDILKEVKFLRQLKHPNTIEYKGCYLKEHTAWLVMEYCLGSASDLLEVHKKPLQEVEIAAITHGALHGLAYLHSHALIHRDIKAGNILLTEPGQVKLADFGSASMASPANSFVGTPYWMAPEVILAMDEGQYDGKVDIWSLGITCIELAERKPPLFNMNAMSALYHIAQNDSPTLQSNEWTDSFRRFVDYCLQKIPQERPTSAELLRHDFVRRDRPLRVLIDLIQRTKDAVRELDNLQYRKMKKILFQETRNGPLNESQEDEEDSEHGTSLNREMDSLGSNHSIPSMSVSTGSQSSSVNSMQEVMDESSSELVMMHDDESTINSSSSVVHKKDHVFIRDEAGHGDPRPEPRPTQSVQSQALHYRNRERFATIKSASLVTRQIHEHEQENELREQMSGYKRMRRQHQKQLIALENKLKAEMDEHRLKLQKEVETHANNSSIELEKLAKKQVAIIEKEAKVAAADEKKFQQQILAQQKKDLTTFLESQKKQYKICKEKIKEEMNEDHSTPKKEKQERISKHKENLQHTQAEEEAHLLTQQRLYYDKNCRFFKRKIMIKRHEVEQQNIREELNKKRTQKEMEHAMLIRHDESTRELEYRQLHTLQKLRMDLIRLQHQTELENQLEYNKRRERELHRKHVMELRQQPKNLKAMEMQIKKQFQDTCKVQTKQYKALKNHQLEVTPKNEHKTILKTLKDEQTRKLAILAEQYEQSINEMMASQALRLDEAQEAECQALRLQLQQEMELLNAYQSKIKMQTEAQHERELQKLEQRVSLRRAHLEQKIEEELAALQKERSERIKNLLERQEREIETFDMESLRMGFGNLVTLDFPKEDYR
Particulars: at 1 µM.

Assay [9] has as its target T4, Serine/threonine-protein kinase TAO3 (Homo sapiens). The conditions noted are these: at 10 µM.
The target in assay [10] is T5, Serine/threonine-protein kinase TBK1 (Homo sapiens) (UniProt Q9UHD2).
T5 sequence (whole entry): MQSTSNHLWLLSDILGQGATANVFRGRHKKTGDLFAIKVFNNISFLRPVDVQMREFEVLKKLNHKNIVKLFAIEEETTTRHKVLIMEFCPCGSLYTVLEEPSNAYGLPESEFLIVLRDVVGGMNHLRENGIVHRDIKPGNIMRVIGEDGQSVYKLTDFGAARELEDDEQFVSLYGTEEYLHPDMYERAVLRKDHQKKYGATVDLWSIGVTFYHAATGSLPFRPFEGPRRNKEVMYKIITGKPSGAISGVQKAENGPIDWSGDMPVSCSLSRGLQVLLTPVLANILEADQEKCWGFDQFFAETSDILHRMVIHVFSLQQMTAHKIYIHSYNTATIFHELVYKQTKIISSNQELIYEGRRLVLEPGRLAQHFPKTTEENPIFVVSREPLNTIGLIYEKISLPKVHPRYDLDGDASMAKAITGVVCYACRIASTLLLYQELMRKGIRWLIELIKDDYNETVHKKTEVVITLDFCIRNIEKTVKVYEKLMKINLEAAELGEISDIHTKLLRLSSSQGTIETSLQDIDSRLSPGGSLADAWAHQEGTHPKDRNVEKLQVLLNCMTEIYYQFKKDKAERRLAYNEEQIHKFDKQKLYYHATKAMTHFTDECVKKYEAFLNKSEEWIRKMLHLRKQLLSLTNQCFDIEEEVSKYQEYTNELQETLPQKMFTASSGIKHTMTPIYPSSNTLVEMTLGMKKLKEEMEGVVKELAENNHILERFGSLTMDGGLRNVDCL
The conditions noted are these: at 1 µM.

Take `O=C1Nc2cc(Br)ccc2/C1=C1/Nc2ccccc2/C1=N\O`: the residual activity in assay [1] stood at 37%; in [2] it was 89%; in assay [3], 81%; in assay [4] it was 68%; in [5], 58%; in [6], 75%. The residual activity in [7] is 91%; in assay [8] it was 68%; in assay [9] it was 82%; in assay [10], 8%.
